Pol kappa inh = DNA polymerase kappa (human) inhibition | Q9UBT6 | purified Pol kappa, fluorescent DNA synthesis assay, 10 min | Potency, µM (top dose mostly 107 µM), hits mostly inhibitors | actives 0.53% (n = 400,000)
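10 nM Pol kappa was preincubated with compounds for 15 min at room temperature. Reaction started with 50 nM (final) substrate. Fluorescence read kinetically at 0 and 10 min.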
WRN inhibitor = WRN helicase (human) inhibition; WRN helicase unwinding, fluorescent forked duplex, kinetic; Potency, µM (highest dose often 114 µM), hits mostly inhibitors; actives 0.46% (n = 360,000); Q14191; also: nearly all actives have a fitted effect of over 55% in size
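WRN at 20 nM final preincubated with compound 15 min at room temperature; reaction started with 100 nM fluorophore/quencher forked duplex oligonucleotide and 2 mM ATP final. Unwinding followed kinetically by red fluorescence (ex 525, em 598 nm).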
Pol iota inh = DNA polymerase iota (human) inhibition | Pol iota fluorescent replication assay, 10 min | Potency, µM (top dose mostly 115 µM), most hits filed as inhibitors | actives 1% (n = 390,000)
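Pol iota at 10 nM preincubated 15 min with compounds at room temperature; reaction started with fluorescent substrate, 50 nM final. Fluorescence read kinetically at 0 and 10 min; buffer-only wells as negative control.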
Pol eta inh = blocks human DNA polymerase eta activity | Q9Y253 | recombinant Pol eta, fluorescent DNA replication assay | Potency, µM (top dose mostly 114 µM), most hits filed as inhibitors | actives 1.2% (n = 390,000) | AID 588591
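Fluorescent replication assay: 50 nM final substrate added after a 15 min room-temperature compound preincubation with 10 nM enzyme. Signal taken at 0 min and again at 10 min.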
PI5P4Ka inh = PI5P4K alpha (human) kinase inhibition | PI5P4Kalpha enzyme, ADP-Glo luminescence, 60 min; active compounds read low | max response, % | P48426 | actives 1.2% (n = 330,000); active = max response of -50% or lower; inconclusive = between -30% and -50%; inactive = -30% or higher; also: value at the top dose of about 77 µM
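Single end-point luminescence (ADP-Glo) quantified ADP from PI5P4Kalpha turnover; ATP 5 microM final, 1 h at RT, 0.1% CHAPS and 0.28 mM EGTA in HEPES pH 7.4.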
POLB inh = blocks human DNA polymerase beta activity. Pol beta primer extension/strand displacement, fluorescence kinetic. Potency, µM (highest dose often 114 µM), most hits filed as inhibitors. actives 1.3% (n = 340,000)
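Human Pol beta at 10 nM; strand-displacement substrate 50 nM final. Compound exposure 15 min at room temperature before start, reaction 10 min at room temperature.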
ADP-Glo interf = interferes with ADP-Glo detection without enzyme present | shares compounds with PI5P4Ka inh | ADP-Glo detection counter-screen, luciferase luminescence, no enzyme | Potency, µM (doses to about 76.9 µM), hits mostly inhibitors | 1,100 tested, under 10 active | AID 743285
A number is an active result; i = inactive; ? = inconclusive; nt = no result shown; [ ] = remark or other dose. In the library only some 2.8% were active in any assay of this set; here they are far more common. Unless noted, calls follow the shape of the dose curve; as a rule, active = well fitted curve in the direction sought with a large enough effect; inconclusive = small, poorly fitted or top-dose-only effect, or another doubt; inactive = no such curve, though single readings can be large; an effect the other way counts as inactive or inconclusive.

SMILES	Pol kappa inh	WRN inhibitor	Pol iota inh	Pol eta inh	PI5P4Ka inh	POLB inh	ADP-Glo interf
O=c1[nH]c(/C=C/c2ccc3c(c2)OCO3)c([N+](=O)[O-])c(=O)[nH]1	nt	nt	nt	nt	nt	i	nt
N#Cc1ccc(Oc2c(Cl)cncc2Cl)cc1	i	i	i	i	i	i	nt
CCCNc1c(F)c(F)c2c(C)c3ccccc3nc2c1F	79µM	?	7.9µM	i	-66	i	i
CCOc1ccccc1NC(=O)c1ccc2c(c1)CCCN2S(C)(=O)=O	i	nt	i	i	nt	i	nt
Cc1ccc(Nc2nc(-c3sc(N)nc3C)cs2)cc1	i	i	i	i	-54	i	i
O=C(COC(=O)c1ccco1)Nc1nc2c(F)c(F)c(F)cc2s1	i	i	?	?	-53.3	50.1µM	i
COc1ccc(OC)c(NC(=O)CCN2CC(C)CC(C)C2)c1 (stereo unspecified)	i	i	i	i	i	i	nt
O=C(COc1ccccc1)Nc1cccc(-c2ccc(N3CCOCC3)nn2)c1	i	i	i	i	i	nt	i
CCN(C(=O)CCS(=O)(=O)c1cc2[nH]c(=O)c(=O)[nH]c2cc1C)c1ccccc1	i	nt	i	i	nt	i	nt
Cc1nn2c(=O)[nH]cnc2c1Cl	nt	i[11.6 µM]	nt	?	-59	nt	i
O=C(COc1ccccc1Cl)c1ccc[nH]1	i	i	?	i	-51	11µM	i
CCn1cc(C(=O)N2CCN(c3cccc(C)c3C)CC2)c(=O)c2ccc(C)nc21	?	?	?	?	-73	i	i
O=C(NCc1ccccn1)c1nn(-c2ccccc2F)nc1CO	i	nt	i	i	nt	i	nt
CCOc1ccccc1Nc1nc(-c2ccc(C)cc2)c(CC(=O)O)s1	i	nt	i	i	nt	i	nt
COc1ccccc1CNc1nc(NCc2cccs2)nc2ccsc12	nt	i	nt	nt	i	nt	nt
COc1cccc(C(=O)NN2CC(O)=C(c3nc4ccccc4s3)C2=N)c1	i	i	?	i	i	?	nt
CCCn1c(SCC(=O)N2c3ccccc3Sc3ccccc32)nc2c1c(=O)n(C)c(=O)n2C	i	i	89µM	i	i	i	i
O=C(O)c1nc(NCCc2ccccc2)ncc1Cl	i	i	i	i	i	i	nt
N#CC(C#N)=C1C=CC=CN1/C(=C\c1ccccc1)C(=O)c1cccs1	i	i	i	i	i	i	nt
COc1ccc(-n2ccn(CC(=O)NCCc3ccccc3)c(=O)c2=O)cc1OC	i	nt	i	i	nt	i	nt
O=c1oc2c(O)cccc2cc1-c1nc2ccccc2[nH]1	i	i	?	?	?	i	i
OCCCn1c(CCNc2nc(-c3ccc(Cl)cc3)cs2)nc2cc(C(F)(F)F)ccc21	i	i	i	i	i	nt	nt
Cc1c(CNC(C)CCc2ccccc2)c(C(=O)O)c(C)n1Cc1ccc(F)cc1 (stereo unspecified)	i	nt	i	i	nt	i	nt
CCOC(=O)N1CCC(NC(=O)c2cn(-c3ccc(OC)cc3)c(=O)c3ccccc23)CC1	i	i	i	i	i	i	nt
COc1ccc(C2CC(=O)N3CN(c4ccc(C)c(Cl)c4)CSC3=C2C#N)cc1OC (stereo unspecified)	i	i	i	i	-61	i	i
SMILES	Pol kappa inh	WRN inhibitor	Pol iota inh	Pol eta inh	PI5P4Ka inh	POLB inh	ADP-Glo interf
O=C(O)C1CSC(c2coc3ccccc3c2=O)N1 (stereo unspecified)	i	?	i	i	-67	i	i
COc1ccccc1N1CCN(C(=O)c2ccc(C(C)(C)C)cc2)CC1	i	50µM	?	i	-62	?	i
CCOc1ccccc1N1CSC2=C(C#N)C(c3c(OC)ccc4ccccc34)CC(=O)N2C1 (stereo unspecified)	?	i	i	i	-85	i	i
Cc1ccc(CNc2nc(NCc3ccccc3)nc3ccsc23)c(C)c1	nt	i	nt	nt	nt	nt	i
O=C(Nc1cccc(S(=O)(=O)N2CCOCC2)c1)c1c2c(nc3ccccc13)CCC2	i	i	45µM	?	-64	10µM	i
COc1ccc2c(C)cc(SCC(=O)NC3CCCC3)nc2c1	i	i	i	i	i	nt	nt
CCC(=O)Nc1ccc(C(=O)CSc2nc(N)cc(N)n2)cc1	i	i	i	i	i	i	nt
O=C1CN(S(=O)(=O)c2ccccc2)c2ccccc2N1	i	i	i	i	i	?	nt
COc1ccc(/C=N/N=C2/NC(=O)C(CC(=O)O)S2)cc1OCc1ccccc1Cl (stereo unspecified)	i	i	i	?	?	i	nt
Cc1c(C(=O)O)cccc1-c1ccc(/C=C2\SC(=O)NC2=O)o1	?	i[11.6 µM]	?	22µM	-57	i	i
Cc1oc2ccc(OCc3ccccc3Cl)cc2c1C(=O)O	i	i	i	i	-61	i	i
C[C@H](CO)N1C[C@H](C)[C@H](CN(C)C(=O)Cc2cccnc2)Oc2ncc(Br)cc2C1=O	nt	i	nt	i	i	nt	nt
CC(=O)c1c(C)[nH]c(C(=O)NNC(=O)c2ccc(Br)cc2)c1C	i	i	i	i	i	nt	nt
Cc1cccc2c(C(=O)N3CCN(C(=O)c4ccco4)CC3)cc(-c3cccc(Br)c3)nc12	i	?	?	i	-53	i	i
COC(=O)c1c[nH]c(=O)c2ccccc12	i	i	i	i	-56	i	i
COc1cccc(NC(=O)CSC2=Nc3ccccc3C3=NC(CCC(=O)NCCc4ccccc4)C(=O)N23)c1 (stereo unspecified)	i	nt	i	i	nt	i	nt
COc1cccc(N2CCN(CC(=O)NC(=O)NCc3ccco3)CC2)c1	?	i	12.6µM	79.4µM	-70.6	7.94µM	i
CCn1c(=S)[nH]c2scc(-c3cccs3)c2c1=O	i	i	i	i	-53	i	i
Cc1ccc2c(c1)N(CC(=O)N1CCCCCC1)C(=O)C(C)O2 (stereo unspecified)	i	i	i	i	-73	i	i
CC(C)(C)OC(=O)N1CCC(c2c(C(=O)NC3CCCCC3)cnn2-c2cccc(F)c2)CC1	i	nt	i	i	nt	i	nt
O=C(CSc1nc(-c2ccc(F)cc2)cc(C(F)(F)F)n1)NCCc1ccccc1	i	nt	i	i	nt	i	nt
Cc1cc([N+](=O)[O-])cc2c1NC(c1ccccn1)C1CC=CC21 (stereo unspecified)	i	i	?	?	-70.8	i	i
N=c1oc2ccc3ccccc3c2cc1C(N)=S	?	i	i	i	-60.1	i	i
